Measurements taken from PubChem BioAssay (Tox21).
Where “and” joins values, the source holds several entries; their conditions need not be identical. Equal values may be shown once. Inconclusive results are not listed. Where a structure was tested more than once in an assay, its records may differ in their call. Calls of active or inactive are those of the source. Unless noted, calls follow the shape of the full dose curve.

How the values were obtained:
[1] = Nuclear factor erythroid 2-related factor 2/antioxidant responsive element (Nrf2/ARE) small molecule agonists: qHTS cell viability counter screen in human keratinocytes (AID 1919968; active = well fitted curve in the direction sought with a large enough effect in the repeat runs; an effect the other way counts as inactive or inconclusive; also: nearly all actives have a fitted effect of over 55% in size)
Method in brief: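 Fluorescence read-out from CellTiter-Fluor after 1 h at 37 C. Wells held HaCaT-derived ARE-luciferase reporter cells (1,500/well) treated 23 h with DMSO-dissolved compounds. Run in the same wells as the luciferase agonist read.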

[2] = Nuclear factor erythroid 2-related factor 2/antioxidant responsive element (Nrf2/ARE) small molecule agonists: luciferase reporter gene qHTS assay in human keratinocytes (AID 1919969); also: nearly all actives have a fitted effect of over 35% in size
[3] = biological target: Gonadotropin-releasing hormone receptor (Homo sapiens) (UniProt P30968); test: Human gonadotropin-releasing hormone receptor (GnRHR) small molecule agonists, calcium flux assay in GnRHR-HEK293 cells (AID 1920063); also: nearly all actives have a fitted effect of over 35% in size
Method in brief: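 Calcium-dye fluorescence, Ex/Em=480/540, recorded every 1 sec over 3 min after compound addition to GnRHR-HEK293 cells. Cells had been seeded 18 hours earlier and dye-loaded for 1 hour at 37 C. Fifteen concentrations, triplicates.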

[4] = biological target: KiSS-1 receptor (Homo sapiens) (UniProt Q969F8); test: Human kisspeptin (KISS1R) small molecule agonists, calcium flux assay in KISS1R-HEK293 cells (AID 1920064; active = well fitted curve in the direction sought with a large enough effect in the repeat runs; an effect the other way counts as inactive or inconclusive)
Method in brief: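 Calcium flux read-out: kinetic fluorescence at Ex/Em=480/540, 1 s intervals over 3 min, after pin-tool compound addition to dye-loaded KISS1R-HEK293 cells. Fifteen concentrations, triplicates.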

[5] = G protein-coupled receptor (GPCR) small molecule agonists, calcium flux assay: HEK293 wild type cell line counter screen (AID 1920065)
Method in brief: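 Agonist mode; 18 h seeding at 37 C, 1 h dye load at 37 C; compounds pinned from DMSO, ATP as positive control; kinetic fluorescence 480/540 nm, 3 min, 1 s reads; 15 concentrations, triplicate.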

[6] = p53 small molecule agonists, cell-based qHTS assay with human liver microsomes: qHTS cell viability counter screen (AID 1963579); also: nearly all actives have a fitted effect of over 45% in size
Method in brief: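 Seed p53RE-bla cells at 4,000 per well; incubate 5 h at 37 C; add compound, human liver microsomes and NADPH; incubate 16 h at 37 C; add CellTiter-Glo; after 30 min at room temperature, read luminescence.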

[7] = p53 small molecule agonists, cell-based qHTS assay with rat liver microsomes: qHTS cell viability counter screen (AID 1963580); also: nearly all actives have a fitted effect of over 45% in size
Method in brief: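 Luminescent ATP readout (CellTiter-Glo, 30 min at room temperature) reports viability of p53RE-bla HCT-116 cells after 16 h at 37 C with test compounds under metabolic activation by rat liver microsomes and NADPH at 0.5 mg/mL final each.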

[8] = p53 small molecule agonists, cell-based qHTS assay: qHTS cell viability counter screen (AID 1963581); also: nearly all actives have a fitted effect of over 45% in size
Method in brief: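 Cytotoxicity read-out: ATP-based luminescence (CellTiter-Glo, 30 min RT) measured in the same wells as the p53 reporter assay, HCT-116 p53RE-bla cells, 16 h compound exposure at 37 C.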

[9] = p53 small molecule agonists, cell-based qHTS assay (AID 1963582; active = well fitted activation curve with a large enough effect in the signal ratio in the repeat runs, not every such curve was filed as active; the % refers to the signal ratio)
Method in brief: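 Fluorescence intensity read-out of a beta-lactamase reporter under a p53 response element. Cells were exposed to DMSO-dissolved compounds for 16 h at 37 C, then developed with FRET substrate for 2 h at RT.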

[10] = biological target: 5-hydroxytryptamine receptor 2A (Homo sapiens) (UniProt P28223); test: 5-hydroxytryptamine receptor 2A (HTR2A) small molecule antagonists, cell-based qHTS assay (AID 1963586); also: nearly all actives have a fitted effect of over 45% in size; also: potency is read from the fitted curve at half-maximal effect
Method in brief: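 CHO cells stably expressing human HTR2A were plated for 18 h at 37 C, then loaded with calcium dye for 1 h. Compounds were preincubated 5 min at room temperature before DOI (4 nM solution) was added. Kinetic fluorescence was read for 3 min.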

[11] = biological target: 5-hydroxytryptamine receptor 2A (Homo sapiens) (UniProt P28223); test: 5-hydroxytryptamine receptor 2A (HTR2A) small molecule agonists, cell-based qHTS assay (AID 1963587); also: nearly all actives have a fitted effect of over 30% in size; also: potency is read from the fitted curve at half-maximal effect
Method in brief: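 HTR2A-CHO cells, plated 18 h at 37 C/5% CO2, dye-loaded 1 h at 37 C; compounds in DMSO added by pin tool (agonist mode). Intracellular calcium flux read as kinetic fluorescence on FDSS over 2 min at 1 s intervals.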

[12] = biological target: Muscarinic acetylcholine receptor M1 (Homo sapiens) (UniProt P11229); test: Cholinergic receptor muscarinic 1 (CHRM1) small molecule antagonists, cell-based qHTS assay (AID 1963588); also: nearly all actives have a fitted effect of over 40% in size
Method in brief: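 Compounds were tested at 15 concentrations in three independent runs. Dye-loaded CHRM1-CHO cells were exposed 5 min at room temperature before stimulation by acetylcholine added at 50nM. Intracellular calcium was read kinetically on FDSS for 3 min.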

[13] = biological target: Muscarinic acetylcholine receptor M1 (Homo sapiens) (UniProt P11229); test: Cholinergic receptor muscarinic 1 (CHRM1) small molecule agonists, cell-based qHTS assay (AID 1963589); also: nearly all actives have a fitted effect of over 35% in size
Method in brief: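 Calcium flux read-out: kinetic fluorescence at 1 sec intervals after pin-tool compound addition to dye-loaded CHRM1-CHO cells (human M1). Agonist mode; 15 concentrations tested in triplicate independent runs.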

[14] = cAMP Responsive Elements (CRE) small molecule antagonists, cell-based qHTS assay (AID 1963591; active = well fitted inhibition curve with a large enough effect in the signal ratio in the repeat runs, not every such curve was filed as active; the % refers to the signal ratio)
Method in brief: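 HEK293T CRE-bla; 18 h preincubation; compound pin-transfer; NKH477 0.25 uM final, 3 h, 37 C; LiveBLAzer FRET substrate 2 h RT.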

[15] = biological target: Beta-2 adrenergic receptor (Homo sapiens) (UniProt P07550); test: Adrenergic beta2 receptor (ADRB2) small molecule antagonists, cell-based qHTS assay (AID 1963592); also: series mostly up to about 92 µM; nearly all actives have a fitted effect of over 50% in size
Method in brief: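 Assay format: CHO-ADRB2 cells, 18-20hr seeding at 37C/5% CO2, then compound plus 1nM isoproterenol agonist mix for 0.5hr RT. Homogeneous time-resolved fluorescence cAMP detection after 1hr, expressed as 665/615 nm ratio.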

[16] = biological target: D(2) dopamine receptor (Homo sapiens) (UniProt P14416); test: Dopamine D2 receptor (DRD2) small molecule agonists, cell-based qHTS assay (AID 1963594); also: nearly all actives have a fitted effect of over 35% in size
Method in brief: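 HEK293 cells stably expressing DRD2 were cultured 24 h at 37 C, then given Ro20-1724 (0.1 mM final) and compounds for 10 min at room temperature. NKH477 (200nM) was then added for 30 min. cAMP was read by HTRF.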

[17] = biological target: D(2) dopamine receptor (Homo sapiens) (UniProt P14416); test: Dopamine D2 receptor (DRD2) small molecule antagonists, cell-based qHTS assay (AID 1963595; active = well fitted inhibition curve with a large enough effect in the signal ratio in the repeat runs, with a control signal flat; the % refers to the signal ratio)
Method in brief: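 DRD2-HEK293; 0.1 mM Ro20-1724; cpd 10 min RT; NKH477 200 nM + quinpirole 12 nM, 30 min RT; HTRF cAMP (cAMP-d2/anti-cAMP cryptate), 665/620 nm ratio after 1 h.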

[18] = cAMP Responsive Elements (CRE) small molecule agonists, cell-based qHTS assay (AID 1963590)
Method in brief: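 Beta-lactamase reporter readout: LiveBLAzer B/G FRET substrate, 2 h at room temperature, added after 3 h compound treatment of CRE-bla HEK 293T cells at 37 C/5% CO2.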

[19] = biological target: Beta-2 adrenergic receptor (Homo sapiens) (UniProt P07550); test: Adrenergic beta2 receptor (ADRB2) small molecule agonists, cell-based qHTS assay (AID 1963593);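 also: CHO cells stably overexpressing human ADRB2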
Method in brief: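 CHO cells stably over-expressing ADRB2 were plated overnight at 37C, then dosed with compounds plus a stimulation mix containing 100uM IBMX and 25uM Ro-20-1724 for 0.5hr at room temperature. cAMP was measured by HTRF competition, 1hr.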

[20] = p53 small molecule agonists, cell-based qHTS assay with human liver microsomes (AID 1963577);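 also: p53 response element beta-lactamase reporter cells with liver microsomes plus NADPH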
Method in brief: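 Cells carrying a p53-responsive bla reporter were rested 5 h (37 C, 5% CO2) before compound transfer. Human liver microsomes plus NADPH, 0.5 mg/mL final apiece, supplied metabolism during the 16 h 37 C exposure.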
% is scaled to controls: 0 for no effect and ±100 for the full control effect.

Sequence of 5-hydroxytryptamine receptor 2A (Homo sapiens) (P28223 whole entry, looked up): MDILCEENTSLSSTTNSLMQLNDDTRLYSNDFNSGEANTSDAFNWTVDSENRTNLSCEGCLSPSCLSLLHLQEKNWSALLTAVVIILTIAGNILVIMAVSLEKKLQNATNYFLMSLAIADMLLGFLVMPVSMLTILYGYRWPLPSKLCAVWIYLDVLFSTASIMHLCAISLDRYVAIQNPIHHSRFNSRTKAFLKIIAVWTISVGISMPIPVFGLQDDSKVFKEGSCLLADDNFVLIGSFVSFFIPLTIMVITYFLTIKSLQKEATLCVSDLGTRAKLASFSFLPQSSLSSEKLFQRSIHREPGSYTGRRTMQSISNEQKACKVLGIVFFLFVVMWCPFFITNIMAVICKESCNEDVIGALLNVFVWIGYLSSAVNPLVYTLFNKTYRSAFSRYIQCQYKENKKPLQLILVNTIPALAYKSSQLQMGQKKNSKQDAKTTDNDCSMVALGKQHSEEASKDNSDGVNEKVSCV
Sequence of Gonadotropin-releasing hormone receptor (Homo sapiens) (P30968 whole entry, looked up): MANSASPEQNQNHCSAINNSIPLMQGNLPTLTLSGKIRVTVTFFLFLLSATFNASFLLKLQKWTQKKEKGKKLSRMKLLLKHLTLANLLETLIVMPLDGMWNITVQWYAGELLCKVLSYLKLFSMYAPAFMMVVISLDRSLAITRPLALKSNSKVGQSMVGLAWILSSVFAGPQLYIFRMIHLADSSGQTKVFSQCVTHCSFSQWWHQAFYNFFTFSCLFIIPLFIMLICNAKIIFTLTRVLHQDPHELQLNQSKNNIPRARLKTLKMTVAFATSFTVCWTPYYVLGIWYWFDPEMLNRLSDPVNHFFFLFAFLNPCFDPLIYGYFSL
Sequence of Beta-2 adrenergic receptor (Homo sapiens) (P07550 whole entry, looked up): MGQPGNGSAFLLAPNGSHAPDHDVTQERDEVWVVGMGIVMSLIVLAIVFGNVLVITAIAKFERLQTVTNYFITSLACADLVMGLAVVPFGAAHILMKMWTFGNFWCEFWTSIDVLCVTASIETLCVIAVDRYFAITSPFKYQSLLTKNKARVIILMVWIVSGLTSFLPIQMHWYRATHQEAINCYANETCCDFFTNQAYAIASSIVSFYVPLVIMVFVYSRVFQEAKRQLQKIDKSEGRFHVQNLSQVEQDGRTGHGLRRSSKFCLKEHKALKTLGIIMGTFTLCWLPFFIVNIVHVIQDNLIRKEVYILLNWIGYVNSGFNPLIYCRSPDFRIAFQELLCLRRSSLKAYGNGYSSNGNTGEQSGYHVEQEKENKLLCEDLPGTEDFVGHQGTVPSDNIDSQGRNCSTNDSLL
Sequence of Muscarinic acetylcholine receptor M1 (Homo sapiens) (P11229 whole entry, looked up): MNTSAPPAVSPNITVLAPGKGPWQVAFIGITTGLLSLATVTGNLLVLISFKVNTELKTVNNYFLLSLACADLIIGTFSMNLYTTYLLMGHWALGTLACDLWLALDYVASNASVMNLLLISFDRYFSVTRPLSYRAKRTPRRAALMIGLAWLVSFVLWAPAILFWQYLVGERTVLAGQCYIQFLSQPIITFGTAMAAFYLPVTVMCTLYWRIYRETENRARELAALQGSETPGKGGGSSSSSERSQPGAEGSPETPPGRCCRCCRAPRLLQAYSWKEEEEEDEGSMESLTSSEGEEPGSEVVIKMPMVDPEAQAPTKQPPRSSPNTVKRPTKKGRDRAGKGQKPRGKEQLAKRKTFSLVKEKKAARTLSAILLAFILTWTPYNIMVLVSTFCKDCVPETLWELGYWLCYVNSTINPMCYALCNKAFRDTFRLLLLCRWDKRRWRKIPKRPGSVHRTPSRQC
Sequence of KiSS-1 receptor (Homo sapiens) (Q969F8 whole entry, looked up): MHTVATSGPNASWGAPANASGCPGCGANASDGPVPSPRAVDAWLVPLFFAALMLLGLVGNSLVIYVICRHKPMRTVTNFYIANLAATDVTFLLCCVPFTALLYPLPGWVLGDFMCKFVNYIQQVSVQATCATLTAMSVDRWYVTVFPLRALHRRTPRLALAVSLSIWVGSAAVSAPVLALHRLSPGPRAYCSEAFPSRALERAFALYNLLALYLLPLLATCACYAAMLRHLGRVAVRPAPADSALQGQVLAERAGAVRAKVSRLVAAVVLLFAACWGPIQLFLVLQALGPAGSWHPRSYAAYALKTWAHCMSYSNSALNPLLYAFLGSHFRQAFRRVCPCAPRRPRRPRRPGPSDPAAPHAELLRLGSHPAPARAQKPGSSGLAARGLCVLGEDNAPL
Sequence of D(2) dopamine receptor (Homo sapiens) (P14416 whole entry, looked up): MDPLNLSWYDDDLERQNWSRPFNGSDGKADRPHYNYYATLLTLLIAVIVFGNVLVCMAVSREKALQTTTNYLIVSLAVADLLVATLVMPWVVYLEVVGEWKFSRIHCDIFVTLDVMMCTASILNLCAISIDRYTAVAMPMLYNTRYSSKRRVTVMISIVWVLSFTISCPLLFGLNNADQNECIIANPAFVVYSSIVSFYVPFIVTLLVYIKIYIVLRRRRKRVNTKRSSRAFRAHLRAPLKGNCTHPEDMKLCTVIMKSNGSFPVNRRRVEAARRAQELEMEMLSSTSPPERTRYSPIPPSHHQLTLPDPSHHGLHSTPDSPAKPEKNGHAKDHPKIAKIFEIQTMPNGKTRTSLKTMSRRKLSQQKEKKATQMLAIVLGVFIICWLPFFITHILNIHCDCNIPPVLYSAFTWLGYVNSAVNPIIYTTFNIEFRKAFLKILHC

CC(=O)c1sc(C)nc1C
inactive: Potency [1] | Potency [2] | Potency [3] | Potency [4] | Potency [5] | Potency [6] | Potency [7] | Potency [8] | Potency [9] | Potency [10] | Potency [11] | Potency [12] | Potency [13] | Potency [14] | Potency [15] | Potency [16] | Potency [17]

O=C(c1ccccc1O)c1ccccc1O
inactive: Potency [1] | Potency [2] | Potency [3] | Potency [4] | Potency [5] | Potency [6] | Potency [7] | Potency [8] | Potency [9] | Potency [10] | Potency [11] | Potency [12] | Potency [18] | Potency [14] | Potency [15] | Potency [16]

CCC(C)NC(N)=O (centres undefined)
inactive: Potency [1] | Potency [2] | Potency [3] | Potency [4] | Potency [5] | Potency [6] | Potency [7] | Potency [8] | Potency [9] | Potency [10] | Potency [11] | Potency [12] | Potency [13] | Potency [18] | Potency [14] | Potency [15] | Potency [19] | Potency [16] | Potency [17]

CC(=O)[C@H]1CC[C@H]2[C@@H]3CCC4=CC(=O)CC[C@]4(C)[C@H]3CC[C@]12C
inactive: Potency [1] | Potency [2] | Potency [3] | Potency [4] | Potency [5] | Potency [20] | Potency [6] | Potency [7] | Potency [8] | Potency [16]

IC(I)I
inactive: Potency [1] | Potency [2] | Potency [3] | Potency [4] | Potency [5] | Potency [6] | Potency [7] | Potency [8] | Potency [9] | Potency [10] | Potency [11] | Potency [12] | Potency [13] | Potency [18] | Potency [14] | Potency [15] | Potency [16] | Potency [17]

O=C(/N=N/C(=O)OCc1ccccc1)OCc1ccccc1
inactive: Potency [1] | Potency [2] | Potency [3] | Potency [4] | Potency [5] | Potency [6] | Potency [7] | Potency [8] | Potency [9] | Potency [10] | Potency [11] | Potency [12] | Potency [13] | Potency [18] | Potency [14] | Potency [15] | Potency [19] | Potency [16] | Potency [17]

Cc1ccc(N(C)C)cc1
inactive: Potency [1] | Potency [2] | Potency [3] | Potency [4] | Potency [5] | Potency [6] | Potency [7] | Potency [8] | Potency [9] | Potency [11] | Potency [12] | Potency [13] | Potency [18] | Potency [14] | Potency [15] | Potency [19] | Potency [16] | Potency [17]
inactive and 133 nM (active): Potency [10]

O=P(OC(CCl)CCl)(OC(CCl)CCl)OC(CCl)CCl
inactive: Potency [1] | Potency [2] | Potency [3] | Potency [4] | Potency [5] | Potency [6] | Potency [7] | Potency [8] | Potency [9] | Potency [10] | Potency [12] | Potency [13] | Potency [18] | Potency [14] | Potency [15] | Potency [16] | Potency [17]
active: Potency [11] 43.4 µM and 2.19 µM

CN(C)c1ccc(/C=C/c2ccc([N+](=O)[O-])cc2)cc1
inactive: activity change, negative = cytotoxicity [1] 0.836% [at 8.39 µM] | activity, positive = activation [2] 12.5% [at 8.39 µM] | activity change [3] 5.74% [at 5.22 µM, stronger effect = higher value] | activation [4] 7.36% [at 6.97 µM] | activation [5] 0.221% [at 5.23 µM] | activation [20] -2.79% [at 5.99 µM] | activity change, negative = cytotoxicity [7] -5.21% [at 5.99 µM] | activity change, negative = cytotoxicity [8] -1.3% [at 5.99 µM] | activation [9] -2.24% [at 5.99 µM] | activity, negative = inhibition [10] -0.541% [at 5.62 µM] | activation [11] 13.3% [at 7.02 µM] | activity, negative = inhibition [12] -8.69% [at 5.58 µM] | activation [13] 0.732% [at 6.97 µM] | activation [18] -3.18% [at 8.39 µM] | activity change, negative = inhibition [14] 1.12% [at 8.39 µM] | activity change, negative = inhibition [15] 1.64% [at 8.39 µM] | activation [16] -5.78% [at 8.39 µM] | activity change, negative = inhibition [17] -2.29% [at 8.38 µM]
